Assay [1] deals with Human papillomavirus type 1a protein E7 (residues 44-93). Nature of the assay: small molecules binding HPV E7 44-93 – biochemical, small-molecule microarray, residues 44-93, 635 nm fluorescence, primary screen (AID 1108).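 Also: E7 fragment applied at 1 µg/mL in TBST for 1 h at 4 C; score combines spot fluorescence with its signal to noise ratio.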 The settings on record: fluorescence 635 nm, higher = more signal.
Assay [2] in a line: hepatitis C replication reporter changes, two-sided – Huh7 cells, luciferase reporter, HCV replication inhibitor project, primary screen (AID 1109).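 Also: huh7 hepatoma cells harbouring a luciferase neomycin HCV replicon reporter; luciferase luminescence as measure of HCV replicon replication; test concentration not given here.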 The settings on record: Huh7 HCV replicon luciferase reporter, 48 h; higher = more signal. On the technique in general: Reporter assays use an easily measured gene product as a stand-in for the process of interest.
For assay [3], the target named is Left-right determination factor 2 (Homo sapiens) (UniProt O00292). The assay is described as follows: small molecules binding LEFTY2 protein – biochemical, small-molecule microarray, 635 nm fluorescence scan, primary screen (AID 1110). The settings on record: higher = more signal.
Assay [4] has as its target Calmodulin-1 (Homo sapiens) (UniProt P0DP23). The assay is described as follows: small molecules binding calmodulin-1 with EGTA – biochemical, small-molecule microarray, Cy5-labelled CALM1, profiling panel (AID 1111).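 Also: labelled calmodulin applied in Tris saline Tween buffer holding calcium plus EGTA and DTT.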 Particulars: Cy5-CALM1 binding fluorescence, higher = more signal.
The target is the same in assay [5]. The assay is described as follows: small molecules binding Ca-loaded calmodulin-1 – biochemical, small-molecule microarray, Cy5-labelled CALM1, plus calcium, artefact control for SMM control-protein annotation, profiling panel (AID 1112).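 Also: score merges spot fluorescence with signal to noise from triplicate slides.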 The settings on record: Cy5-CALM1 binding fluorescence, higher = more signal.
The nature of assay [6]: probe aWnt5a binding to arrayed compounds – biochemical, biotinylated probe, 635/667 nm fluorescence, primary screen (AID 1113).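 Also: score merges 667 nm fluorescence intensity with signal-to-noise per printed feature.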 Particulars: small-molecule microarray, higher = more signal.
Assay [7] is described as follows: probe aShh binding to arrayed compounds – biochemical, biotinylated probe, 635/667 nm fluorescence, primary screen (AID 1114).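 Also: probe is biotin-labelled aShh protein from a stem cell growth factor screen; measures binding of labelled protein to compounds printed on the slide; score merges feature fluorescence at 667 nm with signal-to-noise.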 The settings on record: small-molecule microarray, higher = more signal.
A short description of assay [8]: probe aNog binding to arrayed compounds – biochemical, biotinylated probe, 635/667 nm fluorescence, primary screen (AID 1115).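 Also: probe is biotinylated aNog protein used at 0.15 µg/mL for 1 h at 4 C; z-score combines 667 nm fluorescence of each spot with its signal to noise.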 Particulars: small-molecule microarray, higher = more signal.
Assay [9] concerns the target Torsin-1A-interacting protein 1 (Homo sapiens) (UniProt Q5JTV8). Nature of the assay: compound microarray binding of lysate hLAP1 – cell lysate, small-molecule microarray, COS7 lysate, 635/667 nm fluorescence, primary screen (AID 1116). Particulars: 635 nm fluorescence, higher = more signal.
The target in assay [10] is Alpha-bungarotoxin (Bungarus multicinctus) (UniProt P60615). Nature of the assay: compounds binding labelled alpha-BTX control protein – biochemical, small-molecule microarray, Alexa647 label, 635/667 nm fluorescence, artefact control for SMM control protein annotation, profiling panel (AID 1117). The settings on record: alpha-BTX-A647 binding fluorescence, higher = more signal.

Assay [11] has as its target Albumin (Bos taurus) (UniProt P02769). Nature of the assay: compounds binding labelled BSA control protein – biochemical, small-molecule microarray, Alexa647 label, 635/667 nm fluorescence, artefact control for SMM control protein annotation, profiling panel (AID 1118).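 Also: score merges 667 nm emission intensity and signal-to-noise per printed compound spot.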 The settings on record: BSA-A647 binding, fluorescence 635 nm, higher = more signal.
A short description of assay [12]: probe aXIP binding to arrayed compounds – biochemical, NeuroSMM set, 635/667 nm fluorescence, primary screen (AID 1119).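 Also: probe is the protein aXip251-270 applied at 1 µg/mL to compound-printed slides; binding of probe to printed compounds measured as 667 nm fluorescence plus signal to noise.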 The settings on record: small-molecule microarray, higher = more signal, called active from +8 up or from −8 down.
A short description of assay [13]: probe aNOTCH3 binding on compound microarray – biochemical, small-molecule microarray, 635/667 nm fluorescence, primary screen (AID 1120).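 Also: probe is a biotin-tagged antibody raised against NOTCH3 rather than NOTCH3 protein; score merges spot fluorescence near 667 nm with spot signal to noise.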 Particulars: higher = more signal.
A short description of assay [14]: probe aNOTCH2 binding on compound microarray – biochemical, small-molecule microarray, 635/667 nm fluorescence, primary screen (AID 1121).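 Also: score merges feature fluorescence read at 667 nm with its signal to noise.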 Particulars: higher = more signal.
The target in assay [15] is Carbonic anhydrase 2 (Homo sapiens) (UniProt P00918). Nature of the assay: compounds binding carbonic anhydrase 2 – biochemical, small-molecule microarray, Alexa647-labelled CAII, profiling panel (AID 1122). Particulars: CAII-A647 binding fluorescence, higher = more signal.
The nature of assay [16]: COS7 lysate on small-molecule microarray, probe aHis, 635 nm (AID 1123).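 Also: z-score combines 667nm fluorescence intensity with signal-to-noise per printed compound spot.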 Particulars: COS7 cell lysate, fluorescence, higher = more signal.
Assay [17] in a line: probe aLAP1 signal on lysate-treated microarray – cell lysate, small-molecule microarray, COS7 lysate, primary screen (AID 1124).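 Also: lysate comes from COS7 cells expressing LAP1 and is applied at 0.3 µg/mL; score merges spot fluorescence near 667 nm with signal-to-noise over triplicate slides.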 The settings on record: probe aLAP1, fluorescence, higher = more signal.
Assay [18] has as its system Sam68 (KHDRBS1). Nature of the assay: compounds binding KHDRBS1 protein – biochemical, small-molecule microarray, 635 nm fluorescence, primary screen (AID 1125).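 Also: score merges 667 nm channel intensity with signal to noise over triplicate slides.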 Particulars: higher = more signal.
Assay [19] concerns Chordin-like protein 2 (CHRDL2). The assay is described as follows: compounds binding chordin-like 2 – biochemical, small-molecule microarray, 635 nm fluorescence, primary screen (AID 1126).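 Also: printed compound slides probed with Chrdl2 protein at 4 µg/mL for 1 h at 4 C; score merges 667 nm emission intensity with signal to noise over three replicate slides.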 Particulars: fluorescence 635 nm, higher = more signal.
The target of assay [20] is Concanavalin-A (Canavalia ensiformis) (UniProt P02866). The assay is described as follows: compounds binding concanavalin A lectin – biochemical, small-molecule microarray, Alexa647 label, 635 nm, artefact control for SMM control protein annotation, primary screen (AID 1127).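 Also: z combines 667 nm emission intensity with signal-to-noise across three replicate slides.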 Particulars: ConA-A647 binding fluorescence, higher = more signal.

Molecules are shown by their SMILES. The source made the active and inactive calls.

Sequence of Alpha-bungarotoxin (Bungarus multicinctus) (P60615 whole entry, looked up): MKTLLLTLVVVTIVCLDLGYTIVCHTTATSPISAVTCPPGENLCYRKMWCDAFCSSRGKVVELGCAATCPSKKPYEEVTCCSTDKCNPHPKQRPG
Sequence of Left-right determination factor 2 (Homo sapiens) (O00292 whole entry, looked up): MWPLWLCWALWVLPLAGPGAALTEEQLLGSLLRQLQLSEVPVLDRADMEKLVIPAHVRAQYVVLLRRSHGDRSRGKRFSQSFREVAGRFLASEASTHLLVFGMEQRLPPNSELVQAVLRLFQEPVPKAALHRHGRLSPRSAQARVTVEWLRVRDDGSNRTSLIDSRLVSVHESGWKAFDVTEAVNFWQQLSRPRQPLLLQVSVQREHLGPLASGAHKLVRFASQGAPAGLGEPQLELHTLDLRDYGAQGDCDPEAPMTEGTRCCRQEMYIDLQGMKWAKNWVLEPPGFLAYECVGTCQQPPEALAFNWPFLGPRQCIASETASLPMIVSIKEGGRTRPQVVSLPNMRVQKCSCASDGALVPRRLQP
Sequence of Concanavalin-A (Canavalia ensiformis) (P02866 whole entry, looked up): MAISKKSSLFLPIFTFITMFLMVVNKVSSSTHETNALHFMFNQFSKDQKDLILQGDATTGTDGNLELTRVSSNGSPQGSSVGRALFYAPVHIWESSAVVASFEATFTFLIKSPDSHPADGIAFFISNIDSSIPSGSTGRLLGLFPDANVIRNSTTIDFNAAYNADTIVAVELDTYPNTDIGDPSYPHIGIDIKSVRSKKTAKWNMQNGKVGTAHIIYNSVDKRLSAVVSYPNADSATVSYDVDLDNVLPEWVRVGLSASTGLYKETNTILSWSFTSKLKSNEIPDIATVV
Sequence of Torsin-1A-interacting protein 1 (Homo sapiens) (Q5JTV8 whole entry, looked up): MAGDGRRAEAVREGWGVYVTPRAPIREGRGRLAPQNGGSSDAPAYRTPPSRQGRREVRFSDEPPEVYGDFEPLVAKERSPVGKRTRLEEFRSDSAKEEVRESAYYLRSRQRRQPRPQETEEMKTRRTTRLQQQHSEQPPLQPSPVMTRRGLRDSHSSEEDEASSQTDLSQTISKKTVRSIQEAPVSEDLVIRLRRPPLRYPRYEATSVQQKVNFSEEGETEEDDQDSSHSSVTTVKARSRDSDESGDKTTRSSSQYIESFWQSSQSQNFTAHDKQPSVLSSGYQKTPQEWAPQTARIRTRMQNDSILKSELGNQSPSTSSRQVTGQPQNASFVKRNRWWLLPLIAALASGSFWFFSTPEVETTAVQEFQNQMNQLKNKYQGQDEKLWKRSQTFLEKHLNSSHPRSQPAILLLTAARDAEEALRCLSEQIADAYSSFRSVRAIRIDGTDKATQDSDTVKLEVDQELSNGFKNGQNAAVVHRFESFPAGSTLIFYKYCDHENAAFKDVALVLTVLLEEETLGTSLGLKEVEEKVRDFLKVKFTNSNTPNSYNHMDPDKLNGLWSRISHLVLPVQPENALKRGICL
Sequence of Albumin (Bos taurus) (P02769 whole entry, looked up): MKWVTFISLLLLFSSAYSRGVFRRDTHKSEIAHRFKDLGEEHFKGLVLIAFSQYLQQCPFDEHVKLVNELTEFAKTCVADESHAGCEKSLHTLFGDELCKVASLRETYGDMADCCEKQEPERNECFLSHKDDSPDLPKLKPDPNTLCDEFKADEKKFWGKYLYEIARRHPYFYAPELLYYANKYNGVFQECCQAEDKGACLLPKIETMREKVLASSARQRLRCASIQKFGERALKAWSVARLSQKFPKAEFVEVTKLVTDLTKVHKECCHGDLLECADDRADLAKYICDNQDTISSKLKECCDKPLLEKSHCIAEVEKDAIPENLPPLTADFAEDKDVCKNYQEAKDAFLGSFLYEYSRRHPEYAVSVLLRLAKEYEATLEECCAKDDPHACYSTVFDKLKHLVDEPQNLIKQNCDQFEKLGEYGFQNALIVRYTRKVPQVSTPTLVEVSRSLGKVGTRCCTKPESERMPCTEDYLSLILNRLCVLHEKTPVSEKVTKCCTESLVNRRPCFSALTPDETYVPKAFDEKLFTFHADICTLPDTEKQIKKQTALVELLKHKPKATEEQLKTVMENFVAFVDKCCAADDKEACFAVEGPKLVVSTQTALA

For the compound `COC(=O)c1c(CC[C@@H](CO)NC(=O)NCCc2c[nH]c3ccccc23)oc(C(=O)Cc2ccccc2)c1C(=O)OC`, the composite z-score in assay [1] was 0.465; in assay [3], 0.353; in [4] it was -0.103; in assay [5] it was -0.46; in [6], 0.0657; in [7], -0.0011. For the same compound, the composite z-score in assay [8] is -0.33; in assay [9], 0.385; in [10], -0.172; in assay [11], 0.0018; in [13] it was 0.0842; in assay [14], -0.14. Besides, the composite z-score in assay [15] is 0.112; in [16], 0.452; in assay [17] it was -0.161; in [18], 0.583; in assay [19] it was 0.149; in [20], 0.467. The same compound yielded a z-score in [2] of -1.16. Moreover, the composite Z-score in assay [12] was -0.326 (inactive).

For `COC(=O)[C@]1(CCC(=O)OC(C)(C)C)N=C(c2ccc(OCCCO)cc2)O[C@@H]1c1ccccc1`, the composite z-score is 0.529 in assay [1]; -1.45 in assay [3]; -0.221 in [4]; 0.271 in assay [5]; -0.0405 in assay [6]; 0.04 in assay [7]. Moreover, the composite z-score in assay [8] was 1.24; in assay [9] it was 1.79; in [10], 1.29; in [11], 0.0503; in assay [13], 0.0834; in [14], 0.153. In addition, the composite z-score in assay [15] was 0.687; in assay [16] it was 1.83; in [17], 0.569; in assay [18], -0.116; in assay [19] it was -0.483; in assay [20], 0.259. For the same compound, the z-score in assay [2] was -2.73. In assay [12], the composite Z-score was 1.55 (inactive).

In the case of `NC(=O)[C@@]1(Cc2ccccc2)N=C(c2ccc(OCCCO)cc2)O[C@H]1c1ccccc1`, the composite z-score is -1.02 in assay [1]; -0.949 in assay [3]; 1.19 in [4]; 1.2 in assay [5]; -0.11 in assay [6]; 0.629 in assay [7]. The composite z-score in assay [8] is 1.06; in [9] it was 3.1; in [10] it was -0.387; in assay [11], 0.852; in assay [13], 0.0276; in [14] it was 0.0247. For the same compound, the composite z-score is 0.721 in assay [15]; 3.05 in assay [16]; 0.593 in assay [17]; 0.572 in assay [18]; -0.643 in assay [19]; 0.737 in assay [20]. The compound also returned a z-score in [2] of -0.605. In addition, the composite Z-score in assay [12] was 0.546 (inactive).

Consider `CCOc1ccc(N2C(=O)CSC2c2cccc([N+](=O)[O-])c2)cc1` (stereo not given), for which the composite z-score in assay [1] was 1.35; in assay [3] it was 0.216; in assay [4], 0.847; in [5], 0.615; in assay [6], -0.0383; in [7], 0.0796. In addition, the composite z-score in assay [8] is -0.194; in assay [9] it was 0.143; in assay [10], 1.5; in assay [11], 0.954; in [13] it was 0.133; in [14] it was -0.14. Also, the composite z-score in assay [15] is 0.36; in assay [16] it was 1.63; in [17] it was 0.181; in assay [18] it was 0.829; in [19], 0.428; in assay [20], 0.789. The z-score in assay [2] is -0.343. The composite Z-score in [12] is 0.625 (inactive).

Take `CC(C)CN1C(=O)[C@@]2(c3ccc([N+](=O)[O-])cc3)CC(=O)N(C3CCCCC3)[C@@H]2c2ccc(CO)cc21`: the composite z-score is -1.25 in assay [1]; -1.69 in assay [3]; -0.311 in assay [4]; -0.0449 in [5]; -0.208 in [6]; -0.33 in assay [7]. Also, the composite z-score is -0.181 in assay [8]; -0.803 in assay [9]; 0.547 in assay [10]; -0.124 in assay [11]; -0.357 in [13]; -0.0241 in assay [14]. The composite z-score in [15] is 0.77; in assay [16], -0.335; in assay [17] it was 0.73; in assay [18], -0.859; in assay [19] it was -1.91; in [20], -0.895. Also, the z-score in assay [2] is -0.707. Further, in assay [12], the composite Z-score was 0.659 (inactive).

The record behind these values is PubChem BioAssay.
